Assay results as given in article PMC5540273 (PLoS ONE, 2017).

System: AKT1
Details: concentration: 1 μM, replicates: in singlicate; n = 1
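Also: KINOMEscan kinase panel screen.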

SMILES | %Inh [%]
Cc1occc1-c1ncc(OC[C@@H](N)Cc2c[nH]c3ccccc23)cc1-c1ccc2[nH]nc(C)c2c1.O=C(O)C(F)(F)F [GSK682037] | 97
C[C@@H]1CC[C@@H](C(=O)Nc2ccccc2)CN1c1cc(-c2ccc3c(N)n[nH]c3c2)nc(N)n1 [GSK2286062] | 0
COc1cc(Nc2nccc(-c3c(-c4cccc(NC(=O)c5c(F)cccc5F)c4)nn4ncccc34)n2)cc(OC)c1OC [GSK327238] | 0
C[C@@H](Oc1cc(-n2cnc3cc(-c4ccnc(NCCS(C)(=O)=O)c4)ccc32)sc1C(N)=O)c1ccccc1Cl [GSK907232] | 0
CN1CCN(Cc2cccc(-c3ccc4c(Nc5ccc(Oc6ccccc6)cc5)ccnc4c3)c2)CC1 [GW578342] | 0
Cc1ccc(S(=O)(=O)Nc2ccc(Nc3nccc(Nc4cccc5[nH]ncc45)n3)cc2)cc1 [GSK581271] | 0

System: AKT2
Details: concentration: 1 μM, replicates: in singlicate; n = 1

SMILES | %Inh [%]
Cl.c1ccc(-c2ccc3c(Nc4ccc5[nH]ccc5c4)ccnc3c2)nc1 [GW440138] | 0
Nc1n[nH]c2cnc(-c3ccccc3)cc12 [SB-642124] | 8
CN(C)Cc1ccc(-c2ccc3c(Nc4ccc(Oc5ccccn5)cc4)ccnc3c2)o1 [GW567148] | 0
CC(C)(C)c1ccc2nccc(Nc3cccc(O)c3)c2c1 [GW856795] | 0
O=c1[nH]cc(-c2ccc(N3CCOCC3)cc2)c2sc(-c3cn[nH]c3)cc12 [GSK2276055] | 16
O=C(Nc1n[nH]c2cc(-c3ccoc3)ccc12)C1CC1 [SB-738481] | 0
CC(=O)N1CCN(c2ccc(Nc3nccc(-c4sc(C(C)C)nc4-c4cccc(NS(=O)(=O)c5cccc(Cl)c5)c4)n3)cn2)CC1 [GSK1660437] | 5
COc1cc2c(cc1OCCN1CCNCC1)ncc1c3ccc(C#N)cc3[nH]c21 | 0
CNC(=O)c1ccccc1Nc1nc(Nc2ccc(N3CCOCC3)cc2)ncc1Cl.Cl [GSK1576028] | 62
Oc1cc(Nc2ccnc3cc(I)ccc23)ccc1F [GW552771] | 16
COc1cccc(C2=C(Nc3ccc(Cl)c(C(=O)O)c3)C(=O)NC2=O)c1 [SB-390769] | 0
O=C(Nc1cccc(-c2nn3ccccc3c2-c2ccnc(Nc3cccc(F)c3)n2)c1)c1c(F)ccc(F)c1Cl [GSK357952] | 9
O=C(Nc1cccc(Oc2ccc3nc(NC(=O)C4CC4)cn3n2)c1)c1ccccc1C(F)(F)F | 0
CSc1cccc2c(-c3ccncn3)c(-c3ccc(F)cc3)nn12 [GW514786] | 0
Cn1cc(-c2[nH]c3cc(NC(=O)[C@H](N)C4CCCCC4)cc4c3c2C=NNC4=O)cn1 | 45
COc1ccc(CNC(=O)NC2CCN(c3ccnc(Nc4ccc(F)cc4)n3)CC2)cc1 [GSK1379788] | 0
COc1cccc(NC(=O)NC2CCN(c3ccnc(Nc4cc(OC)c(OC)c(OC)c4)n3)C2)c1 (stereo not shown) [GSK1379763] | 7
O=C(Nc1n[nH]c2nc(-c3ccc(O)cc3)ccc12)C1CC1 [SB-710363] | 0
CN1CCN(CCCNc2nccc(-c3c(-c4ccc(F)cc4)nn4cc(C(F)(F)F)ccc34)n2)CC1 [GW621581] | 0

SMILES | %Inh [%]
c1ccc(-c2n[nH]cc2Nc2ccnc3ccccc23)nc1 [GW694077] | 2
CCc1ccc(-c2ccc3c(c2)-c2c(cnn2C)S(=O)(=O)N3C)cc1 | 0
NCCCC(NC(=O)c1cc(Br)c(-c2ccnc3[nH]ccc23)s1)c1ccccc1.O=C(O)C(F)(F)F.O=C(O)C(F)(F)F (stereo not shown) [GSK1287544] | 52
Nc1ncc(-c2cccnc2)c2scc(-c3ccc4c(c3)CCN4C(=O)Cc3ccccc3)c12 [GSK683281] | 21
Cl.c1ccc(-c2ccc3c(Nc4ccc5[nH]ncc5c4)ccnc3c2)nc1 [GW440137] | 0
Cc1ccc(C)c(NC(=O)NC2CCN(c3ccnc(Nc4ccc(F)cc4)n3)C2)c1 (stereo not shown) [GSK1379720] | 19
COc1cc(Nc2nccc(-c3c(-c4cccc(NC(=O)c5c(F)cccc5F)c4)nn4ccccc34)n2)cc(OC)c1OC [GSK323521] | 0
Fc1ccc(-c2ncn(C3CCNCC3)c2-c2ccnc(Oc3ccc(-c4ccccc4)cc3)n2)cc1 [SB-245391] | 31
COc1cc(Nc2ncc3c(C)nc(-c4cc5ccccc5[nH]4)n3n2)cc(OC)c1OC [GW869516] | 0
Clc1ccc(-c2nn3ncccc3c2-c2ccnc(Nc3ccc4c(c3)OCCO4)n2)cc1 [GW829116] | 0
c1ccc(-c2cnc3nccnn23)cc1 [AH20685] | 0
O=C(Nc1ccccc1F)NC1CCN(c2ccnc(Nc3ccc(F)cc3)n2)CC1 [GSK1379800] | 11
Cc1occc1-c1ncc(OC[C@@H](N)Cc2c[nH]c3ccccc23)cc1-c1ccc2[nH]nc(C)c2c1.O=C(O)C(F)(F)F [GSK682037] | 99.8
C[C@@H]1CC[C@@H](C(=O)Nc2ccccc2)CN1c1cc(-c2ccc3c(N)n[nH]c3c2)nc(N)n1 [GSK2286062] | 7
COc1cc(Nc2nccc(-c3c(-c4cccc(NC(=O)c5c(F)cccc5F)c4)nn4ncccc34)n2)cc(OC)c1OC [GSK327238] | 11
C[C@@H](Oc1cc(-n2cnc3cc(-c4ccnc(NCCS(C)(=O)=O)c4)ccc32)sc1C(N)=O)c1ccccc1Cl [GSK907232] | 16
CN1CCN(Cc2cccc(-c3ccc4c(Nc5ccc(Oc6ccccc6)cc5)ccnc4c3)c2)CC1 [GW578342] | 11
Cc1ccc(S(=O)(=O)Nc2ccc(Nc3nccc(Nc4cccc5[nH]ncc45)n3)cc2)cc1 [GSK581271] | 0
